Assay results from PubChem BioAssay (Tox21).
Values joined by “and” are separate entries in the source; they are usually repeats but may differ in a detail not shown here. Identical values can stand only once. Results filed as inconclusive are left out. Where a structure was tested more than once in an assay, its records may differ in their call. Active and inactive are the calls of the source. Unless noted, the call rests on the fitted dose curve; in most records, active means well fitted curve in the direction sought with a large enough effect in the repeat runs; inconclusive means weak or mixed curves; inactive means no such curve, though single readings can be large; an effect the other way counts as inactive or inconclusive.

Assays:
[1] = qHTS assay for small molecule agonists of the p53 signaling pathway (AID 651631; calls by dose curve; further: nearly all actives have a fitted effect of over 15% in size)
How it was run: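 Read-out is beta-lactamase FRET fluorescence measured 2 h after substrate addition at room temperature, in HCT-116 cells with a p53 response element-driven reporter exposed to compounds for 16 h at 37 °C.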

[2] = qHTS assay for small molecules that induce genotoxicity in human embryonic kidney cells expressing luciferase-tagged ATAD5 (AID 651632); further: nearly all actives have a fitted effect of over 15% in size
How it was run: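 ATAD5-luc HEK293T, 2,000 cells/well; cpd or DMSO pin-transferred; 16 hr, 37C/5% CO2; Amplite 30 min RT; luminescence.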

[3] = qHTS assay for small molecule agonists of the p53 signaling pathway - cell viability (AID 651633; calls by dose curve;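 further: p53RE-bla HCT reporter cells with a stable beta-lactamase p53 reporter; series mostly up to about 83 µM; nearly all actives have a fitted effect of over 30% in size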)
How it was run: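 p53RE-bla cells, seeded at 4,000 per well and rested 5 h at 37 C/5% CO2, received compounds in DMSO for 16 h at 37 C. CellTiter-Glo was then added, and luminescence was read after 30 min at room temperature to gauge cytotoxicity.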

[4] = qHTS assay for small molecules that induce genotoxicity in human embryonic kidney cells expressing luciferase-tagged ATAD5 - cell viability (AID 651634; calls by dose curve; further: nearly all actives have a fitted effect of over 25% in size)
How it was run: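 Fluorescence from CellTiter-Fluor, reporting protease activity within live cells, served as the viability read-out. HEK293T cells carrying luciferase-tagged ATAD5 had been treated with compound for 15.5 hr at 37C.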

[5] = qHTS assay for small molecule disruptors of the mitochondrial membrane potential - cell viability (AID 720634; calls by dose curve;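 further: human HepG2 liver cancer cells; series mostly up to about 83 µM; nearly all actives have a fitted effect of over 20% in size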)
How it was run: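 Cells: HepG2, 2,000/well, attached overnight. Compound 1 hr, 37 C/5% CO2. +m-MPI dye, +CellTiter-Glo 30 min RT. Readout: luminescence (ATP).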

[6] = qHTS assay for small molecule disruptors of the mitochondrial membrane potential (AID 720635); further: potency means the concentration at half of the fitted maximal effect
How it was run: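 HepG2 cells (2,000/well) attached overnight at 37C, then took compound for 1 hr at 37C, 5% CO2. Mito-MPS dye was added for 30 min; fluorescence was read at 490/535 nm (monomers) and 540/590 nm (aggregates).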

[7] = qHTS assay to test for compound auto fluorescence at 590 nm (red) in HepG2 cells (AID 720674)
How it was run: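 Intrinsic compound fluorescence in the red window (Ex/Em 540/590 nm) is measured in attached HepG2 cells exposed for 1 hr, DMSO vehicle as baseline, benchmarked to Rose Bengal sodium.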

[8] = qHTS assay to test for compound auto fluorescence at 535 nm (green) in HepG2 cells (AID 720675)
[9] = qHTS assay to test for compound auto fluorescence at 460 nm (blue) in HEK293 cells (AID 720678)
How it was run: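 Cells were seeded and left to adhere for 4-5 hr at 37C. Compounds were then pin-transferred. After an overnight incubation at 37C under 5% CO2, intrinsic fluorescence at 405/460 nm was measured and referenced to triamterene.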

[10] = qHTS assay to test for compound auto fluorescence at 590 nm (red) in HEK293 cells (AID 720679)
How it was run: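 Each well held 2,000 HEK293 cells in medium containing 10% dialyzed FBS. Following 4-5 hr attachment at 37C, 23 nL test compound or DMSO was added; plates sat overnight, and red fluorescence (540/590nm) was recorded.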
On the % scale 0 is the no-effect control and ±100 the full control effect.

NC1=NC(=O)C(c2ccccc2)O1 (configuration not stated)
inactive: Potency [1] | Potency [2] | Potency [3] | Potency [4] | Potency [5] | Potency [6] | outcome [7] | outcome [8] | outcome [9] | outcome [10]

CS(=O)(=O)c1cc(C(F)(F)F)ccc1C(=O)c1cnoc1C1CC1
inactive: Potency [1] | Potency [2] | Potency [3] | Potency [4] | Potency [5] | Potency [6] | outcome [7] | outcome [8] | outcome [9] | outcome [10]

ClC(Cl)(Cl)C(Cl)(Cl)Cl
inactive: Potency [1] | Potency [2] | Potency [3] | Potency [4] | Potency [5] | Potency [6] | outcome [7] | outcome [8] | outcome [9] | outcome [10]

C=C(C)CN(CC)c1c([N+](=O)[O-])cc(C(F)(F)F)cc1[N+](=O)[O-]
active: Potency [6] 30.6 µM
inactive: Potency [1] | Potency [2] | Potency [3] | Potency [4] | Potency [5] | outcome [7] | outcome [8] | outcome [9] | outcome [10]

Nc1ccccc1Cl
inactive: Potency [1] | Potency [2] | Potency [3] | Potency [4] | Potency [5] | Potency [6] | outcome [7] | outcome [8] | outcome [9] | outcome [10]

COP(=S)(OC)Oc1ccc(S(N)(=O)=O)cc1
inactive: Potency [1] | Potency [2] | Potency [3] | Potency [4] | Potency [5] | Potency [6] | outcome [7] | outcome [8] | outcome [9] | outcome [10]

CCCSC(=O)N(CCC)CCC
inactive: Potency [1] | Potency [2] | Potency [3] | Potency [4] | Potency [5] | Potency [6] | outcome [7] | outcome [8] | outcome [9] | outcome [10]

C[C@@H]1CN(C2CCC(C#N)(c3ccc(F)cc3)CC2)CC[C@]1(C(=O)O)c1ccccc1 (some centres not stated)
inactive: Potency [1] | Potency [2] | Potency [3] | Potency [4] | Potency [5] | Potency [6] | fluorescence, relative to Rose Bengal [7] -0.0454% [at 18.6 µM] | fluorescence, % of fluorescein control [8] -0.0057% [at 18.6 µM] | fluorescence, % of triamterene [9] 0.0981% [at 18.6 µM] | fluorescence, % of fluorescent control [10] 0.571% [at 18.6 µM]

COc1cc(OC)nc(Sc2cccc(Cl)c2C(=O)O)n1
inactive: Potency [1] | Potency [2] | Potency [3] | Potency [4] | Potency [5] | Potency [6] | outcome [7] | outcome [8] | outcome [9] | outcome [10]

CSc1nc(N=[N+]=[N-])nc(NC(C)C)n1
inactive: Potency [1] | Potency [2] | Potency [3] | Potency [4] | Potency [5] | Potency [6] | outcome [7] | outcome [8] | outcome [9] | outcome [10]

CC(=O)CCc1ccc2c(c1)OCO2
inactive: Potency [1] | Potency [2] | Potency [3] | Potency [4] | Potency [5] | Potency [6] | outcome [7] | outcome [8] | outcome [9] | outcome [10]

CCOC(=O)/C=C(C)/C=C/C[C@@H](C)CCCC(C)C
inactive: Potency [1] | Potency [2] | Potency [3] | Potency [4] | Potency [5] | outcome [7] | outcome [9] | outcome [10]
inactive and 54.5 µM (active): Potency [6]

OC(c1ccccc1)(c1ccccc1)C1CCNCC1
inactive: Potency [1] | Potency [2] | Potency [3] | Potency [4] | Potency [5] | Potency [6] | fluorescence, relative to Rose Bengal [7] 0.0965% [at 18.6 µM] | fluorescence, % of triamterene [9] -0.0368% [at 18.6 µM] | fluorescence, % of fluorescent control [10] -0.0312% [at 18.6 µM]

CC(C)NCC(O)c1ccc(N)c(C#N)c1 (configuration not stated)
inactive: Potency [1] | Potency [2] | Potency [3] | Potency [4] | Potency [5] | Potency [6] | outcome [7] | outcome [9] | outcome [10]

CCC1(c2ccccc2)C(=O)N=C(O)NC1=O (configuration not stated)
inactive: Potency [1] | Potency [2] | Potency [3] | Potency [4] | Potency [5] | Potency [6] | outcome [7] | outcome [9] | outcome [10]

COC(C)(C)C
inactive: Potency [1] | Potency [2] | Potency [3] | Potency [4] | Potency [5] | Potency [6] | outcome [7] | outcome [8] | outcome [9] | outcome [10]

COP(N)(=S)Oc1ccccc1C(=O)OC(C)C (configuration not stated)
inactive: Potency [1] | Potency [2] | Potency [3] | Potency [4] | Potency [5] | outcome [7] | outcome [8] | outcome [9] | outcome [10]

CC1=NNC(=O)N(/N=C/c2cccnc2)C1
inactive: Potency [1] | Potency [2] | Potency [3] | Potency [4] | Potency [5] | Potency [6] | outcome [7] | outcome [8] | outcome [9] | outcome [10]

ClCC(Cl)(Cl)Cl
inactive: Potency [1] | Potency [2] | Potency [3] | Potency [4] | Potency [5] | Potency [6] | outcome [7] | outcome [9] | outcome [10]

OC(Cn1cncn1)(c1ccc(F)cc1)c1ccccc1F (configuration not stated)
inactive: Potency [1] | Potency [2] | Potency [3] | Potency [4] | Potency [5] | Potency [6] | outcome [7] | outcome [8] | outcome [9] | outcome [10]

O=C(NCO)NCO
inactive: Potency [1] | Potency [2] | Potency [3] | Potency [4] | Potency [5] | Potency [6] | outcome [7] | outcome [9] | outcome [10]

Cc1ncc(CNC(=O)N(CCCl)N=O)c(N)n1
inactive: Potency [1] | Potency [2] | Potency [3] | Potency [4] | Potency [5] | Potency [6] | outcome [7] | outcome [8] | outcome [9] | outcome [10]

Nc1cnn(-c2ccccc2)c(=O)c1Cl
inactive: Potency [1] | Potency [2] | Potency [3] | Potency [4] | Potency [5] | Potency [6] | outcome [7] | outcome [9] | outcome [10]

N#CCNCC#N
inactive: Potency [1] | Potency [2] | Potency [3] | Potency [4] | Potency [5] | Potency [6] | outcome [7] | outcome [8] | outcome [9] | outcome [10]

C[C@]1(O)CC[C@H]2[C@@H]3CCC4=CC(=O)CC[C@]4(C)[C@@]3(F)[C@@H](O)C[C@@]21C
inactive: Potency [1] | Potency [2] | Potency [3] | Potency [4] | Potency [5] | Potency [6] | outcome [7] | outcome [8] | outcome [9] | outcome [10]
